From PubChem BioAssay AID504884 (Broad Institute, 2011)
In all, about 360,000 compounds went through this assay and about 230 (0.064%) were called active. Many of the other results were omitted from the sample, so actives are more common in it than they were. Values without a mark were called inactive. Rule as the data show it: active = activity above about 50% (passing the limit was not always enough); inconclusive = no clear call, values can overlap the other calls.

Tested on: DNA topoisomerase I (Yersinia pestis CO92)
Assay: Yersinia pestis topoisomerase I inhibitors, primary screen, biochemical, cleavage product accumulation, plate reader, single point (AID 504884)
Conditions: Y. pestis Topo-I cleavage product accumulation, at 10 µM, active compounds read high

| Compound | activity |
| --- | --- |
| Cc1cc(OCC(=O)NCC(O)c2ccccc2)c2c(C)c(C)c(=O)oc2c1 (stereo not given) | -1% |
| CCOC(=O)C(C)Oc1cccc2c(=O)n(CC(=O)N3CCc4ccccc43)ccc12 (stereo not given) | -0.583% |
| O=S(=O)(c1ccc(-c2ccno2)s1)N1CCCCC1 | 0.748% |
| CN(C(=O)COC(=O)CCCc1c[nH]c2ccccc12)c1c(N)n(Cc2ccccc2)c(=O)[nH]c1=O | 15% |
| CCCC(C)C(=O)NCc1ccncc1 (stereo not given) | 3.84% |
| COc1cccc(N(CC(=O)NCCSc2ccccn2)S(C)(=O)=O)c1 | -7.24% |
| Fc1ccc(Br)cc1/C=N/n1cnnc1 | 1.69% |
| CN(C)C(=O)N=NC(=O)N(C)C | -8.5% |
| CSc1cccc(NC(=S)N(Cc2ccccc2)Cc2ccccn2)c1 | 9.55% |
| Cc1ccc(S(=O)(=O)NCC(=O)N2CCOCCOCCOCCOCC2)cc1 | 5.8% |
| CC(NC(=O)c1ccccc1C(=O)O)c1ccc(-n2ccnc2)cc1 (stereo not given) | -18% |
| COc1ccc(S(=O)(=O)NCC2CCCN(C(=O)c3occc3C)C2)cc1 (stereo not given) | 0.202% |
| CC1(c2ccc3ccccc3c2)NC(=O)NC1=O (stereo not given) | 0.131% |
| CCCCCN(C(=O)CCC(=O)OCCOc1ccc(OC)cc1)c1c(N)n(CCCC)c(=O)[nH]c1=O | 20.2% |
| COc1ccc(CN2CCNC(=O)C2CC(=O)NCc2cn[nH]c2-c2ccccc2)c(F)c1 (stereo not given) | 14.5% |
| Cc1cccc(OP(=O)(Oc2cccc(C)c2)OC(c2ccccc2)C(F)(F)F)c1 (stereo not given) | 60.4% (active) |
| CC1Cc2cc(/C(O)=C3\C(=O)C(=O)N(Cc4cccnc4)C3c3ccccc3F)ccc2O1 (stereo not given) | 2.42% |
| CCN(CC)S(=O)(=O)c1ccc(N2CCOCC2)c(NC(=O)C(C)Oc2ccc(F)cc2)c1 (stereo not given) | 18% |
| CCc1ccccc1NC(=S)Nc1cc(OC)c(NC(=O)C(C)C)cc1OC | -1.32% |
| Cc1ccc2c(c1)C(c1ccccc1)N(C(=O)c1ccc(S(=O)(=O)N3CCOCC3)cc1)CC(=O)N2 (stereo not given) | 3.57% |
| CN(C)c1ccc(C(=S)N2CCN(C(=S)Nc3ccc(Cl)cc3)CC2)cc1 | 3.46% |
| CCCCNC(=O)c1ccccc1NC(=O)c1ccccc1N(C)S(C)(=O)=O | 8.01% |
| COc1cc([N+](=O)[O-])ccc1NC(=O)COC(=O)CCOc1ccc(C)cc1 | -0.7% |
| CCN(C(=O)c1ccc(Br)cc1)c1ccccc1 | 4.1% |
| c1ccc2cc(CCCc3cc4ccccc4cn3)ncc2c1 | 54.9% (active) |
| O=C(NCc1ccc(F)cc1)c1cc(C2CCCCN2C(=O)c2cccs2)on1 (stereo not given) | 28.6% |
| Cc1c(CCO)c(=O)[nH]n1C(=O)c1c(F)cccc1F | 11.7% |
| CCC1CCCCN1C(=O)CSc1nc2c(c(=O)n1C)SC(C)C2 (stereo not given) | 16.8% |
| COc1cc(C(=O)OCc2cc(=O)n3ccsc3n2)ccc1OC(C)C | 1.94% |
| O=S(=O)(Nc1ccc(Cl)cn1)c1cnc(Cl)c(Br)c1 | 2.02% |
